Measured values from the supplement of paper PMC10849652.
Targets with a hit are over-represented here; the source holds about 8,800 in all. About 0.5% of all pairs of compound and target were hits. Values without a mark were called inactive.

Legend:
Test in all cases: log2 fold change, soluble protein after heating vs DMSO (PISA); higher = thermal stabilisation; K562 lysate, 10 uM; active = over 0.2 and 3.5 SD of the protein, either way, in both replicates (recomputed)
[1] = compound: C=CC(=O)N1CCC[C@@H](n2nc(-c3ccc(Oc4ccccc4)cc3)c3c(N)ncnc32)C1 [ibrutinib]
In short: (§1)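 Following dounce homogenisation of K562 pellets in PBS pH 7.4 with 1 mM MgCl2, crude extract at 1 mg/mL protein was incubated for 30 min with 10 μM compound. Aliquots were then heated for 3 min over 48°C-58°C and pooled, NP-40 was added to 0.5% at 4°C, and soluble protein was recovered as the supernatant at 21,000xg for 90 min. Channel-sum-equalised TMTpro 16plex LC-MS/MS quantified this protein. Each value, from duplicates, is a log-two fold change in thermal stability relative to solvent controls.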

[2] = compound: CC(=O)c1cnc2ccc(-c3cc(Cl)c(O)c(Cl)c3)nc2c1N[C@H]1CC[C@H](CN(C)C)CC1
In short: as §1

[3] = compound: CC(C)(C)Cn1c(N)nc2ccc(-c3[nH]c(C(C)(C)C)nc3-c3ccc(F)cc3)nc21 [ralimetinib]
In short: as §1

[4] = compound: CC(C)(O)CC(=O)NCCn1ccc2ncnc(Nc3ccc(Oc4cccc(C(F)(F)F)c4)c(Cl)c3)c21
In short: as §1

[5] = compound: CC(C)C1=C2N=C(C=C(N2N=C1)NCC3=CC=CC=C3)NCCCCCCN
In short: as §1

[6] = compound: CC1=C(C(CC(=O)N1)C2=CC=C(C=C2)C(F)(F)F)C(=O)NC3=C(C=C4C(=C3)C=NN4)F
In short: as §1

[7] = compound: CC1=C(C2=C(C=C1)C(=O)C3=CC=CC=C3N2CCCN)C
In short: as §1

[8] = compound: CC1=C(C=C(C=C1)NC(=O)C2=CC(=CC=C2)C(C)(C)C#N)NC3=CC4=C(C=C3)N=CN(C4=O)C
In short: as §1

[9] = compound: CC1=C(C=C(C=C1)NC(=O)C2=CC(=CC=C2)N(C)C)NC(=O)C3=CC=C(C=C3)O
In short: as §1

[10] = compound: CC1=CC=C(C=C1)SC2=C3C=C(SC3=CN=C2)C(=O)N
In short: as §1

[11] = compound: CCCS(=O)(=O)Nc1ccc(F)c(C(=O)c2c[nH]c3ncc(-c4ccc(Cl)cc4)cc23)c1F [vemurafenib]
In short: as §1

[12] = compound: CCCS(=O)(=O)Nc1ccc(F)c(C(=O)c2c[nH]c3ncc(Cl)cc23)c1F
In short: as §1

[13] = compound: CCN(CCCOc1ccc2c(Nc3cc(CC(=O)Nc4cccc(F)c4)[nH]n3)ncnc2c1)CCOP(=O)(O)O [barasertib]
In short: as §1

[14] = compound: CC[C@@H]1C(=O)N(C)c2cnc(Nc3ccc(C(=O)NC4CCN(C)CC4)cc3OC)nc2N1C1CCCC1
In short: as §1

[15] = compound: CC[C@@H]1C(=O)N(C)c2cnc(Nc3ccc(C(=O)N[C@H]4CC[C@H](N5CCN(CC6CC6)CC5)CC4)cc3OC)nc2N1C(C)C [volasertib]
In short: as §1

[16] = compound: CCn1c(C(=O)N(C2CC2)C2CC2)cc2c3c(ncn3C)c(Nc3cc(C)n(C)n3)nc21
In short: as §1

[17] = compound: CCn1cc(-c2ccnc3[nH]c(-c4cccc(CN(C)C)c4)cc23)c(-c2ccc(NC(=O)N(C)C)cc2)n1
In short: as §1

[18] = compound: CN1CCC(CNc2ccc3ncc(-c4cccc(OC(F)(F)F)c4)n3n2)CC1
In short: as §1

[19] = compound: CN1CCN(CCOc2cc(OC3CCOCC3)c3c(Nc4c(Cl)ccc5c4OCO5)ncnc3c2)CC1 [saracatinib]
In short: as §1

[20] = compound: CN1CCN(c2nc(C3=C(c4c[nH]c5ccccc45)C(=O)NC3=O)c3ccccc3n2)CC1 [sotrastaurin]
In short: as §1

Chain of UniProt Q12933 (Q12933 whole entry, looked up): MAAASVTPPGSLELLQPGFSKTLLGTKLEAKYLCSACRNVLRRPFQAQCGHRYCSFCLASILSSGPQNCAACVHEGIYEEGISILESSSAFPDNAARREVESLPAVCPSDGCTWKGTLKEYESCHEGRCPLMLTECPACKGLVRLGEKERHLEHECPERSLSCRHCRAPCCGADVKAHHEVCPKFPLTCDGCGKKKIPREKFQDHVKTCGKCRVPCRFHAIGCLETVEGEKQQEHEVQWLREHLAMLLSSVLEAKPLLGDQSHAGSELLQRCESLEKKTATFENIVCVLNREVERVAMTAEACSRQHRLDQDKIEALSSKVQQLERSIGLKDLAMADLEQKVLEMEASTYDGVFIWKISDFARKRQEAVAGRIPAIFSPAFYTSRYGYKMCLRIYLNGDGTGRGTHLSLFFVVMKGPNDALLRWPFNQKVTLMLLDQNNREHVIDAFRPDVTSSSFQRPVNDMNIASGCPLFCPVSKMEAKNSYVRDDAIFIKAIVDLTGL
Chain of UniProt Q9UKE5 (Q9UKE5 whole entry, looked up): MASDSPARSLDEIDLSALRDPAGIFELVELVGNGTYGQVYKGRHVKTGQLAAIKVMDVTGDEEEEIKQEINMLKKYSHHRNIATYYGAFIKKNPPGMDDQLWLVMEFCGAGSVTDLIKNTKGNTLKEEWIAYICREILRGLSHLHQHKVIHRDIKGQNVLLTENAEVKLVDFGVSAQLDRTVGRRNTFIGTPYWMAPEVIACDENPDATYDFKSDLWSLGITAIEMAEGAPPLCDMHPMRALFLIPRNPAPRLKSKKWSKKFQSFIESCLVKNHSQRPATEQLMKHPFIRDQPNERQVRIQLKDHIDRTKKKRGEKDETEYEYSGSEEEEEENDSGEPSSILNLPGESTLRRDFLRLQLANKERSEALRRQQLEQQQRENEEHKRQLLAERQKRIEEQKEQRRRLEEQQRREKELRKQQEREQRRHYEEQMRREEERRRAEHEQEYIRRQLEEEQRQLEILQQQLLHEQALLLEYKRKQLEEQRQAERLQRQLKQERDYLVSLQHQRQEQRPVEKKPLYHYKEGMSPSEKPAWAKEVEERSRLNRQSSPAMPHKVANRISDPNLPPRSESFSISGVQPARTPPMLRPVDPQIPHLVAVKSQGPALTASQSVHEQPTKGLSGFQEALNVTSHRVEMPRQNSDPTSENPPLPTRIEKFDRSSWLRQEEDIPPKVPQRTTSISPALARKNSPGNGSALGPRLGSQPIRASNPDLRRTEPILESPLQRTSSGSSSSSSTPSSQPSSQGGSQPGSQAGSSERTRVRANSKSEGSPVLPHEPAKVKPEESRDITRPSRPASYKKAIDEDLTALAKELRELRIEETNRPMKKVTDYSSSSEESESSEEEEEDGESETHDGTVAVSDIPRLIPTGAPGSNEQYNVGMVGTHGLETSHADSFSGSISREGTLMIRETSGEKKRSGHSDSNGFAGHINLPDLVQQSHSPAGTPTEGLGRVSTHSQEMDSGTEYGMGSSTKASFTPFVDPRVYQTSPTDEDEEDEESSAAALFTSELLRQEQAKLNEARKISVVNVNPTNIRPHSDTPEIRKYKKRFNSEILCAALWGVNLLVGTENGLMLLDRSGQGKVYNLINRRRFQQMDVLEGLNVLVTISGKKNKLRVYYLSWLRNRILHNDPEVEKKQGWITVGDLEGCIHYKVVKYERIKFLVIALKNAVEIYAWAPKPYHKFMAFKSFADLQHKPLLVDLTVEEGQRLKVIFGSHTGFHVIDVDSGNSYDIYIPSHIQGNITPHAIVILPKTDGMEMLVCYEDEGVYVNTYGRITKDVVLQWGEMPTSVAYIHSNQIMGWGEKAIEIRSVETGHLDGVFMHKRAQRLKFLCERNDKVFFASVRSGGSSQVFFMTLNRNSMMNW
Chain of UniProt Q9Y2W6 (Q9Y2W6 whole entry, looked up): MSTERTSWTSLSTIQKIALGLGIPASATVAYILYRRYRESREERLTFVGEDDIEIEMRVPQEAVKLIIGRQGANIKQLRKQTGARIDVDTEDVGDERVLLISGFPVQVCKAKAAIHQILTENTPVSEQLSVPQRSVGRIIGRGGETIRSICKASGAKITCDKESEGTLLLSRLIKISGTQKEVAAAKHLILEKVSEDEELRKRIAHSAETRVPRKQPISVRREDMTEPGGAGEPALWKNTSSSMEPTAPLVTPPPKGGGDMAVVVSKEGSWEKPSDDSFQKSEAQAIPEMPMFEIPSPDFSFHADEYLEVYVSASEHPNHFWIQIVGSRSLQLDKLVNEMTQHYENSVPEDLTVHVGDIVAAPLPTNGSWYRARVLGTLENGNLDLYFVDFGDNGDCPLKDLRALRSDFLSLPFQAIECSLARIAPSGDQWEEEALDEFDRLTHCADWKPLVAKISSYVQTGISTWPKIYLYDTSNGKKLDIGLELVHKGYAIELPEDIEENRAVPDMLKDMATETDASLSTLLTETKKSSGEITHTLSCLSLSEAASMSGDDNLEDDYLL
Chain of UniProt Q14139 (Q14139 whole entry, looked up): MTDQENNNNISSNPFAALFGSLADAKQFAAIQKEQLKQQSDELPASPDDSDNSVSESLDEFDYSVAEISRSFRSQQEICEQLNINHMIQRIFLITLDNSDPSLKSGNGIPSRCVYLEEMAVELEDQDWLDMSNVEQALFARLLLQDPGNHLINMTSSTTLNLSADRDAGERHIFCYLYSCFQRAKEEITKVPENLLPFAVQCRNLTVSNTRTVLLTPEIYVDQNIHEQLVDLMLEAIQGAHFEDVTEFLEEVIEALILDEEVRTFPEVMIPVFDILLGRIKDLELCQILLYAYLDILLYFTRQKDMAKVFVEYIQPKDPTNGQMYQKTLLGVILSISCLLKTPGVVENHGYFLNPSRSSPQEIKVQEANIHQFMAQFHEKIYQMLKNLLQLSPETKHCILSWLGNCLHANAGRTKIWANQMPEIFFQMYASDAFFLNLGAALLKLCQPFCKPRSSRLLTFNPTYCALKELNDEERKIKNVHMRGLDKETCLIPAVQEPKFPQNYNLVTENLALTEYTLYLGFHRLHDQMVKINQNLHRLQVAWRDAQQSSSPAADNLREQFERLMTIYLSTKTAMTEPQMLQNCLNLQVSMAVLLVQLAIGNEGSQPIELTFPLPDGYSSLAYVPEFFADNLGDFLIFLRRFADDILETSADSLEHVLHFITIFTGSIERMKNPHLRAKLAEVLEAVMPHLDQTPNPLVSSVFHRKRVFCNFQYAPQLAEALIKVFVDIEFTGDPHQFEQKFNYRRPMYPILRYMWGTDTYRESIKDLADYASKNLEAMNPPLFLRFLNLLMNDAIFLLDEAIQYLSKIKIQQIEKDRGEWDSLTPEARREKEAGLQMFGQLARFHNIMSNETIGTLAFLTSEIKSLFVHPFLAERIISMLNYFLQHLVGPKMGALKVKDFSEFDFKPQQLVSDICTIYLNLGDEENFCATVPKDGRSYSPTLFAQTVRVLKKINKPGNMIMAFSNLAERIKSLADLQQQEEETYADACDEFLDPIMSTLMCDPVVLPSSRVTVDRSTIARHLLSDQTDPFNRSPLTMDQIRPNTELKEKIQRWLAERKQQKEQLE
Chain of UniProt Q96S44 (Q96S44 whole entry, looked up): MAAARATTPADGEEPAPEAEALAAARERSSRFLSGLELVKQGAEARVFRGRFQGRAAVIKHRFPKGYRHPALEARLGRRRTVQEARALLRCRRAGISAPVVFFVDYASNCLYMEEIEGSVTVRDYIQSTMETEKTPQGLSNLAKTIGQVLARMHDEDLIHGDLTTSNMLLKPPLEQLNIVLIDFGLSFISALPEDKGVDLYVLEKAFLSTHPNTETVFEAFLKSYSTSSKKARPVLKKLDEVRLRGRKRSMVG
Chain of UniProt Q8N0Z6 (Q8N0Z6 whole entry, looked up): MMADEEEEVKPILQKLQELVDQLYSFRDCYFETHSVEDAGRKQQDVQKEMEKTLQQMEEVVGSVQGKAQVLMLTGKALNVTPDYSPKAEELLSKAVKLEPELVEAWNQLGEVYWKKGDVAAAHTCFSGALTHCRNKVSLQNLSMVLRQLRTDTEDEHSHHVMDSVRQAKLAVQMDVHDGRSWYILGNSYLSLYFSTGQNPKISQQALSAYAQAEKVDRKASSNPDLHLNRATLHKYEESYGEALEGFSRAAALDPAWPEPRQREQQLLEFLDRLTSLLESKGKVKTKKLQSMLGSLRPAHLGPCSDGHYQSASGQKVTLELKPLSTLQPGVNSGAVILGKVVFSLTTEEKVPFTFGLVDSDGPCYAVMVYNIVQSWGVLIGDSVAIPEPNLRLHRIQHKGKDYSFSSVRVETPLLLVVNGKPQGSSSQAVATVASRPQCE
Chain of UniProt O14933 (O14933 whole entry, looked up): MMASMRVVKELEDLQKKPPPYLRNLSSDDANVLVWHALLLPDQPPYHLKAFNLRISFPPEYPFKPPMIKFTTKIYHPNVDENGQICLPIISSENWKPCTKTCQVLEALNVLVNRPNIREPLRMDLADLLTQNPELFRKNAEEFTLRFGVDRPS

Target | log2 fold change [1] | log2 fold change [2] | log2 fold change [3] | log2 fold change [4] | log2 fold change [5] | log2 fold change [6] | log2 fold change [7] | log2 fold change [8] | log2 fold change [9] | log2 fold change [10] | log2 fold change [11] | log2 fold change [12] | log2 fold change [13] | log2 fold change [14] | log2 fold change [15] | log2 fold change [16] | log2 fold change [17] | log2 fold change [18] | log2 fold change [19] | log2 fold change [20]
TTC5 (UniProt Q8N0Z6) | 0.019 | 0.007 | 0.017 | 0.001 | 0.042 | -0.089 | -0.01 | 0.017 | 0.016 | -0.001 | 0.016 | 0.017 | -0.014 | -0.03 | -0.014 | 0.018 | -0.111 | 0.054 | 0.005 | 0.007
TP53RK (UniProt Q96S44) | 0.02 | -0.059 | 0.019 | -0.008 | 0.007 | -0.013 | -0.004 | 0 | -0.02 | -0.071 | -0.018 | 0.047 | 0 | -0.058 | -0.002 | 0.013 | 0.025 | -0.039 | -0.049 | -0.023
TRAF2 isoform 2 (UniProt Q12933) | -0.026 | -0.002 | 0.022 | -0.022 | -0.051 | -0.004 | -0.028 | 0.029 | -0.009 | -0.006 | -0.004 | 0.012 | 0 | 0.072 | -0.006 | 0.013 | -0.034 | -0.032 | -0.011 | -0.029
TBC1D2B (UniProt Q9UPU7) | 0.075 | -0.017 | 0.008 | 0.003 | -0.054 | 0.058 | 0.006 | -0.03 | 0.031 | 0.025 | 0.037 | 0.014 | 0.001 | 0.012 | -0.099 | -0.018 | 0.004 | -0.041 | 0.033 | 0.062
TDRKH (UniProt Q9Y2W6) | -0.028 | -0.023 | 0.033 | -0.027 | -0.02 | 0.003 | -0.008 | -0.006 | -0.005 | -0.035 | 0.07 | 0.055 | 0.031 | -0.195 | -0.052 | -0.003 | -0.095 | 0.058 | -0.004 | -0.039
TPM1 (UniProt H7BYY1) | -0.002 | -0.018 | -0.035 | 0.068 | 0.037 | -0.027 | 0.023 | -0.045 | 0.039 | -0.034 | -0.001 | -0.024 | -0.031 | 0.052 | 0.043 | -0.003 | 0.092 | -0.205 (active) | 0.009 | 0.015
TNIK isoform 4 (UniProt Q9UKE5) | 0.008 | 0.374 (active) | -0.024 | -0.005 | 0.046 | -0.013 | -0.019 | 0.186 | -0.012 | -0.068 | 0.002 | -0.015 | -0.034 | 0.025 | 0 | 0.011 | 0.071 | 0.099 | 0.071 | 0.056
TRAPPC9 isoform 2 (UniProt Q96Q05) | 0.003 | 0.019 | 0.055 | -0.025 | -0.003 | -0.043 | -0.023 | 0.02 | -0.016 | -0.001 | 0.053 | 0.001 | 0.007 | -0.004 | -0.059 | 0.021 | 0.011 | 0.019 | 0.005 | -0.035
TRIM33 (UniProt H0Y612) | 0.016 | -0.003 | 0.135 | -0.084 | 0.068 | -0.099 | -0.004 | -0.031 | -0.009 | -0.012 | 0.012 | 0.007 | 0.087 | 0.018 | 0.012 | 0.093 | -0.017 | 0.051 | -0.078 | 0.006
UBE4A isoform 2 (UniProt Q14139) | -0.025 | 0.018 | 0.038 | -0.038 | -0.023 | 0.03 | 0.019 | -0.009 | 0.034 | -0.009 | -0.008 | -0.001 | -0.009 | 0.003 | -0.053 | 0.031 | -0.03 | -0.081 | 0.011 | 0.025
TLE3 isoform 4 (UniProt Q04726) | -0.002 | -0.01 | 0.003 | -0.005 | 0 | -0.023 | 0.012 | -0.016 | 0.003 | -0.022 | 0.009 | 0.01 | 0.005 | 0.065 | 0.021 | 0.027 | -0.001 | 0.01 | 0.017 | -0.017
UBE2L6 (UniProt O14933) | 0.152 | 0.012 | -0.002 | -0.041 | -0.009 | -0.033 | -0.014 | -0.019 | -0.007 | 0.002 | 0.031 | -0.035 | 0.229 | 0.041 | 0.008 | 0.022 | 0.037 | -0.115 | -0.034 | -0.03
